High-throughput results: PubChem BioAssay, several laboratories
Shown are actives, neighbours in structure and some others; about 2.4% of the full set was active somewhere.
NOD2-RIPK2 inh: inhibitors of human NOD2-RIPK2 interaction | O43353 | CHO BLA complementation NOD2-RIPK2, CCF4 ratio | inhibition, % at 4.98 µM | 360,000 tested, 0.38% active | AID 624267; in the data active = inhibition above about 21%;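 also: 0% = vehicle only and 100% = reference blocker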
Target sequence (O43353 whole entry, looked up): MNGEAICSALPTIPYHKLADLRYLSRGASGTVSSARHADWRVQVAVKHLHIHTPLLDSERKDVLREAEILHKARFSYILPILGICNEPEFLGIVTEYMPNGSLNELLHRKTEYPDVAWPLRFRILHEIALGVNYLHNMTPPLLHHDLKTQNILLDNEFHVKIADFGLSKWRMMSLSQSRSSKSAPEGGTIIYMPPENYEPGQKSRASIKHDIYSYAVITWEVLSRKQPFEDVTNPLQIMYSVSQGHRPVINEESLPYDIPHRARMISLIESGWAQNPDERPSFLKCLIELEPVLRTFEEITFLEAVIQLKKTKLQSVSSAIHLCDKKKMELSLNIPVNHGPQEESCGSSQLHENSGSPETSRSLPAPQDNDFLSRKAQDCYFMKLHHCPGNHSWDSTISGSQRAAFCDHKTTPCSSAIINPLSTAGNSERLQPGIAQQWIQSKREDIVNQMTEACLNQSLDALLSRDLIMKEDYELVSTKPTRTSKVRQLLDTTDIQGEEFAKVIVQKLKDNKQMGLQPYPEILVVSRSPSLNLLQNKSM
CRFBP-R2 block: antagonists of CRF-binding protein/CRF-R2 receptor complex | HEK293 CRF-R2/CRF-BP, CRF-induced calcium fluorescence | inhibition, % at 11.8 µM | 350,000 tested, 0.59% active;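 active = inhibition of the ligand-induced calcium signal above about 50% at the single tested concentration, limit read from the data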
ABHD5 PLIN5 PPI: ABHD5-PLIN5 protein interaction inhibition; Q00G26+Q8WTS1; Split G. princeps luciferase complementation, luminescence, 4 h; inhibition, % at 4 µM; AID 602281; 360,000 tested, 0.78% active;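 active = inhibition above the mean inhibition across every tested compound plus 3 SD, cut at about 22% in these data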;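 also: 0% = DMSO only wells and the 100% control is not disclosed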
TLR4-MyD88 BLA: inhibitors of human TLR4-MyD88 binding; O00206+Q99836; HeLa CL3-4 TLR4/MyD88 BLA complementation, FRET ratio; inhibition, % at 8.4 µM; 200,000 tested, 0.18% active; in the data active = inhibition above about 25%;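 also: 0% = vehicle and 100% = reference inhibitor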
m5-HT2A agonist: activates the mouse 5-HT2A serotonin receptor | activation, % at 7.6 µM | AID 624169 | 360,000 tested, 0.66% active | P35363 | CHO-K1 mHTR2A beta-arrestin complementation, luminescence; percent of 30 µM serotonin response;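 active = activation above a run cutoff, the mean activation of all tested compounds plus 3 SD, cut at about 14% in these data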;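 also: 0% = plate median of compound wells and 100% = 30 µM serotonin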
TLR9-MyD88 block: inhibitors of human TLR9-MyD88 binding; CHO BLA complementation TLR9-MyD88, CCF4 FRET ratio; inhibition, % at 4.98 µM; 340,000 tested, 0.21% active; AID 504734;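 active = inhibition above the mean over all tested compounds plus 3 SD, cut at about 21% in these data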;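 also: 0% = DMSO only wells and 100% = clavulanate BLA inhibitor control wells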
OPRM1 ag: OPRM1 agonism in mouse HTR2A counterscreen. shares compounds with m5-HT2A agonist. U2OS OPRM1 beta-arrestin PathHunter, luminescence; DMSO 0%, DAMGO 9.3 µM 100%. activation, % at 9.3 µM. 2,300 tested, 5.3% active. AID 624380;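 active = mean activation above the mean of DMSO-only wells plus 3 SD, cut at about 0.5% in these data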
m5-HT2A ag conf: confirmation of mouse HTR2A serotonin receptor agonists | CHO-K1 PathHunter beta-arrestin recruitment, luminescence; DMSO 0%, 30 µM serotonin 100% | activation, % at 7.6 µM | 2,300 tested, 19% active | shares compounds with m5-HT2A agonist;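 active = mean activation across triplicates above the hit threshold derived in the original primary screen, cut at about 15% in these data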
Active calls of the source: *; · = no result shown.

SMILES | NOD2-RIPK2 inh | CRFBP-R2 block | ABHD5 PLIN5 PPI | TLR4-MyD88 BLA | m5-HT2A agonist | TLR9-MyD88 block | OPRM1 ag | m5-HT2A ag conf
O=C1C=CC(=O)C2C1C1(Cl)C(Cl)=C(Cl)C2(Cl)C1(Cl)Cl (stereo not drawn) | 6 | 8 | -6 | · | 2 | -6 | · | ·
O=C1c2ccccc2-n2nnc(-c3ccccc3)c2C2c3cc(Br)ccc3CCN12 (stereo not drawn) | -7 | · | -1 | · | 16* | · | 0 | 0
COc1ccc(-n2nnnc2C(CCSC)N2CCC(n3c(=O)[nH]c4ccccc43)CC2)cc1 (stereo not drawn) | 10 | · | 1 | · | 4 | · | · | ·
Clc1cccc(N2Cc3ccccc3-n3nncc3C2)c1 | 14 | · | 9 | · | 2 | · | · | ·
CCC(=NCCc1c[nH]c2ccccc12)c1c(O)n(C)c(=O)n(C)c1=O | 2 | -7 | 3 | -3 | 27* | 2 | 0 | -1
O=C(C1c2ccccc2C(=O)N2CCc3ccccc3C12)N1CCC2(CC1)OCCO2 (stereo not drawn) | -11 | -28 | 0 | -2 | 0 | 5 | · | ·
CC(C)NC1C2CCC(CC2)C1(O)c1ccc(Cl)c(Cl)c1 (stereo not drawn) | 1 | -26 | 9 | · | -3 | -7 | · | ·
O=C1NCN(c2ccccc2)C12CCN(C(CCc1ccccc1)c1nnnn1C1CCCCC1)CC2 (stereo not drawn) | 9 | · | -2 | · | -1 | · | · | ·
COc1c2c(cc3c1OCO3)CCN(C)C2 | -9 | 2 | -5 | · | 18* | -10 | -1 | 53*
CN1C(=O)/C(=C/c2cccn2-c2ccc3ccccc3c2)C(=O)NC1=S | 4 | -1 | 7 | -8 | -5 | 11 | · | ·
C=CCN1CCc2cccc3c2[C@H]1Cc1ccc(O)c(O)c1-3 | 1 | -18 | 2 | · | 55* | 1 | 1.2* | 167*
COc1ccc(CCNCc2ccsc2)cc1OC | 10 | 2 | 6 | · | 19* | -4 | -1 | 10
CCC(C)N1CCN(C(=O)Cc2ccccc2)CC1 (stereo not drawn) | -9 | 1 | 1 | 3 | 20* | 3 | 0 | 4
O=C1NCN(c2ccccc2)C12CCN(C(c1cc3ccccc3o1)c1nnnn1C1CCCCC1)CC2 (stereo not drawn) | 1 | · | 0 | · | 5 | · | · | ·
COP(=O)(OC)C(NC(=O)/C=C/c1ccccc1)C(Cl)(Cl)Cl (stereo not drawn) | -7 | -13 | 0 | 0 | 19* | -2 | -1 | -2
COP(=O)(OC)C1(Nc2ccc(C)cc2)CCCCC1 | -9 | 13 | 5 | -5 | 15* | 6 | -1 | -3
O=C(Cc1ccc(Br)cc1)N1CCN(Cc2ccccc2)CC1 | -2 | -30 | 3 | -8 | 21* | -4 | -1 | 4
Cc1ccccc1-c1ccc2c(c1)CNCc1cnnn1-2 | 1 | · | -3 | · | -3 | · | · | ·
C1CCC(NC2CCCCC2)CC1 | -14 | 6 | -8 | · | -1 | -7 | · | ·
O=C(Nc1ccc(C(=O)O)cc1)Oc1ccc(N(CCCl)CCCl)cc1 | 10 | · | 3 | · | 5 | · | · | ·
O=[N+]([O-])c1ccc(N2CCNCC2)cc1Sc1ccccn1 | 0 | 0 | 6 | -18 | 25* | 0 | -1 | 10
COc1ccc(CCNCc2ccc(F)cc2)cc1OC | -3 | -18 | -1 | -11 | -1 | 9 | · | ·
CCOc1cccc(CNCCc2c(C)[nH]c3ccc(OC(F)(F)F)cc23)c1O | 14 | -33 | 17 | · | 27* | -2 | 1.2* | 22*
Oc1ccc(C2=CCNCC2)cc1O | -8 | 0 | -8 | · | 36* | -2 | 0 | 117*
COc1ccc(CCNCc2cccn2C)cc1 | -17 | 5 | -9 | · | 28* | -1 | 0.5* | 17*
SMILES | NOD2-RIPK2 inh | CRFBP-R2 block | ABHD5 PLIN5 PPI | TLR4-MyD88 BLA | m5-HT2A agonist | TLR9-MyD88 block | OPRM1 ag | m5-HT2A ag conf
COc1ccc(-n2nnnc2C(c2ccccc2OC(F)(F)F)N2CCC3(CC2)C(=O)NCN3c2ccccc2)cc1 (stereo not drawn) | -3 | · | -11 | · | 10 | · | · | ·
O=C(NN=Cc1ccc(N(CCCl)CCCl)cc1)c1cc(=O)[nH]c(=O)[nH]1 | 0 | 13 | 0 | · | 18* | 13 | -1 | -2
Oc1ccc(-[n+]2c(-c3ccccc3)cc(-c3ccccc3)cc2-c2ccccc2)cc1 | -3 | -70 | 21 | · | 21* | 1 | 0.5* | 16*
NC(=O)c1cc([N+](=O)[O-])cc([N+](=O)[O-])c1 | -2 | 16 | -2 | · | 1 | -2 | · | ·
CN1C(=O)NC(=O)[C@]2(Cc3ccccc3N3CCN(c4ccccc4)CC32)C1=O (stereo partly drawn) | -11 | -5 | -8 | -6 | 17* | -11 | 0 | 8
O=C(CCC(=O)N1C[C@H]2C[C@@H](C1)c1cccc(=O)n1C2)NCc1ccc(F)cc1 | 2 | 2 | 5 | · | -1 | 2 | · | ·
Clc1cccc(N2CCNCC2)c1 | -14 | -10 | 1 | · | 25* | -11 | -1 | 7
OC1(c2ccc(F)cc2)CCNC1 (stereo not drawn) | -8 | 1 | -2 | -10 | -1 | 5 | · | ·
CC12C=CC(=O)C=C1CC(O)C1C2CCC2(C)C1CCC2(C)O (stereo not drawn) | 1 | -1 | -1 | · | 2 | -2 | · | ·
CCC(=NCCc1c[nH]c2ccccc12)c1c(O)n(-c2ccc(C)cc2)c(=O)[nH]c1=O | -3 | -12 | 5 | -15 | -3 | 0 | · | ·
Cc1ccc(S(=O)(=O)N2Cc3cc(-c4ccccc4)ccc3-n3nncc3C2)cc1 | -1 | · | -14 | · | 0 | · | · | ·
O=C(Nc1nccs1)C(Cl)(Cl)Cl | -4 | 2 | 1 | -3 | -1 | 0 | · | ·
CN1C[C@H](CO)C=C2c3cccc4[nH]cc(c34)C[C@H]21 | -4 | -7 | 1 | -2 | 30* | -2 | 0 | 94*
O=C(/C=C/c1ccccc1)c1c(O)n(CCc2ccccc2)c(=O)[nH]c1=O | -4 | -3 | 0 | -6 | 15* | 0 | -1 | 1
COc1ccc(-[n+]2c(-c3ccccc3)cc(-c3ccccc3)cc2-c2ccccc2)cc1 | · | -14 | · | · | · | · | · | ·
CCOc1ccc(-c2cc(C)[n+](CCO)c(-c3ccc(OCC)cc3)c2)cc1 | -3 | 0 | 6 | 9 | 8 | 0 | · | ·
Cc1cc(O)c2c(C)c(CC(=O)N3C[C@H]4C[C@@H](C3)c3cccc(=O)n3C4)c(=O)oc2c1 | 1 | -13 | 1 | · | 19* | 4 | -1 | -3
CCC(c1nnnn1Cc1ccccc1)N1CCC2(CC1)C(=O)NCN2c1ccccc1 (stereo not drawn) | -12 | · | -6 | · | 2 | · | · | ·
